In PubChem BioAssay (NCI):
About 79,000 compounds went through this panel and 15% of them were active in at least one assay; those are over-represented in the sample as a whole. Active and inactive are the calls of the source. Cut-off read from the data, not from the text of the source: active = growth inhibition above about 70%; inactive = the rest.

Experiments:
[1] = NCI Yeast Anticancer Drug Screen. Data for the rad52 strain (AID 147);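 note: 0% = growth of vehicle-treated control cultures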; settings: S. cerevisiae rad52 mutant growth inhibition, active compounds read high
How it was run: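 Compounds are applied to a genetically defined yeast strain lacking normal DNA damage repair, and inhibition of growth is expressed relative to cultures given vehicle only.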

[2] = NCI Yeast Anticancer Drug Screen. Data for the wt1 strain (AID 149);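 note: 0% = growth of vehicle-treated wt1 cultures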; settings: S. cerevisiae wt1 strain (SPY 50644) growth inhibition, active compounds read high
How it was run: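 Readout: yeast growth inhibition, normalised to vehicle controls, in the wt1 strain exposed to test compounds.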

[3] = NCI Yeast Anticancer Drug Screen. Data for the rad50EPP+ strain (AID 151);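 note: 0% = growth of vehicle-treated control cultures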; settings: S. cerevisiae rad50 mutant strain, active compounds read high
How it was run: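 Compounds were applied to the rad50EPP+ yeast strain, which bears a defined DNA repair alteration, and growth inhibition was determined relative to vehicle-treated cultures.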

[4] = NCI Yeast Anticancer Drug Screen. Data for the mgt1 strain (AID 153); settings: S. cerevisiae mgt1 mutant growth inhibition, active compounds read high
How it was run: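 Strain: mgt1 yeast, one of a set carrying defined DNA damage repair or cell cycle control alterations. Compound-treated growth compared with vehicle.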

[5] = NCI Yeast Anticancer Drug Screen. Data for the rad50 strain (AID 155);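 note: 0% = growth of vehicle-only cultures of the same strain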; settings: S. cerevisiae rad50 strain growth inhibition, active compounds read high
How it was run: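 Compounds were tested on a yeast strain with an engineered DNA damage repair alteration; the reported value is growth inhibition normalised to vehicle treatment.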

[6] = NCI Yeast Anticancer Drug Screen. Data for the mec2-1 strain (AID 157); settings: S. cerevisiae mec2-1 strain, active compounds read high
How it was run: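 Strain: mec2-1 (DNA repair/cell cycle alteration). Compound exposure, then growth measured; inhibition expressed relative to vehicle.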

[7] = NCI Yeast Anticancer Drug Screen. Data for the rad14 strain (AID 159);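 note: 0% = growth of vehicle-treated control cultures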; settings: S. cerevisiae rad14 strain growth inhibition, active compounds read high
How it was run: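 Compound-treated yeast with a defined DNA-repair lesion; growth inhibition normalised to vehicle-treated cultures.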

[8] = NCI Yeast Anticancer Drug Screen. Data for the CLN2oe strain (AID 163);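 note: 0% = growth of vehicle-only control cultures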; settings: S. cerevisiae CLN2oe strain, active compounds read high
How it was run: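 Growth of a genetically modified yeast strain is measured after compound exposure and compared with cultures given vehicle alone.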

[9] = NCI Yeast Anticancer Drug Screen. Data for the cln2 rad14 strain (AID 165);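 note: 0% = growth equal to vehicle treated cultures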; settings: S. cerevisiae cln2 rad14 strain, active compounds read high
How it was run: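 Compounds are applied to the cln2 rad14 yeast strain, and growth is then compared with that of vehicle-treated cultures to give inhibition.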

[10] = NCI Yeast Anticancer Drug Screen. Data for the bub3 strain (AID 167); settings: S. cerevisiae bub3 mutant strain, active compounds read high
How it was run: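 Growth of a checkpoint-deficient yeast mutant is measured after compound exposure. Values represent inhibition relative to vehicle.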

[11] = NCI Yeast Anticancer Drug Screen. Data for the wt2 strain (AID 169);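 note: 0% = growth of vehicle-treated yeast cultures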; settings: S. cerevisiae wt2 strain growth inhibition, active compounds read high
How it was run: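 This strain belongs to a panel of yeast strains with defined genetic alterations in DNA damage repair or cell cycle control. Compounds are applied, and growth inhibition is measured against vehicle-treated cultures.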

[12] = NCI Yeast Anticancer Drug Screen. Data for the mlh1 strain (AID 171);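 note: 0% = growth of vehicle-treated control cultures of the same strain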; settings: S. cerevisiae mlh1 strain growth inhibition, active compounds read high
How it was run: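 Growth of the mutant yeast strain after compound exposure, expressed as inhibition relative to vehicle-only controls.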

[13] = NCI Yeast Anticancer Drug Screen. Data for the sgs1 strain (AID 173);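 note: 0% = growth of vehicle-only control cultures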; settings: S. cerevisiae sgs1 mutant, active compounds read high
How it was run: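 Growth of a yeast strain bearing a defined genetic alteration is measured after compound treatment. Inhibition is expressed relative to vehicle-only controls.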

[14] = NCI Yeast Anticancer Drug Screen. Data for the mlh1 rad18 strain (AID 175); settings: S. cerevisiae mlh1 rad18 strain growth inhibition, active compounds read high
How it was run: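 Read-out is yeast growth inhibition, calculated against vehicle-only controls. The compound was applied to a strain engineered with DNA damage repair alterations.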

[15] = NCI Yeast Anticancer Drug Screen. Data for the rad18 strain (AID 177); settings: S. cerevisiae rad18 mutant growth inhibition, active compounds read high
How it was run: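 Growth of the mutant yeast strain after compound exposure, normalised to vehicle-only cultures.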

[16] = at 5.0 µM (retest, dose inferred, filed as 0.5)
[17] = at 50.0 µM (retest, dose inferred, filed as 5.0)

Measured: growth inhibition

O=C(O)c1cccc(-c2c3ccc(=O)cc-3oc3cc(O)ccc23)c1
active: [1]; at 100.0 µM 85% | [2]; at 33.0 µM 77% | [2]; at 100.0 µM 96% | [4]; at 33.0 µM 80% | [4]; at 100.0 µM 97% | [5]; [16] 90% | [5]; [17] 99% | [5]; at 100.0 µM 90% | [6]; [16] 94% | [6]; at 33.0 µM 84% | [6]; [17] 99% | [6]; at 100.0 µM 96% | [7]; at 33.0 µM 71% | [7]; at 100.0 µM 95% | [8]; at 100.0 µM 96% | [10]; at 33.0 µM 79% | [10]; at 100.0 µM 92% | [11]; at 33.0 µM 76% | [11]; at 100.0 µM 95% | [12]; at 33.0 µM 78% | [12]; at 100.0 µM 93% | [13]; at 33.0 µM 83% | [13]; at 100.0 µM 92% | [14]; [16] 94% | [14]; [17] 99% | [15]; at 33.0 µM 71% | [15]; at 100.0 µM 89%
inactive: [1]; at 1.2 µM -4% | [1]; at 3.7 µM 26% | [1]; at 11.0 µM 23% | [1]; at 33.0 µM 62% | [2]; at 1.2 µM -10% | [2]; at 3.7 µM -5% | [2]; at 11.0 µM 18% | [3]; at 1.2 µM -10% | [3]; at 3.7 µM 3% | [3]; at 11.0 µM 1% | [3]; at 33.0 µM -2% | [3]; at 100.0 µM 25% | [4]; at 1.2 µM 21% | [4]; at 3.7 µM 12% | [4]; at 11.0 µM 43% | [5]; at 1.2 µM 9% | [5]; at 3.7 µM 13% | [5]; at 11.0 µM 22% | [5]; at 33.0 µM 65% | [5]; at 50.0 µM 63.6% | [6]; at 1.2 µM 14% | [6]; at 3.7 µM 14% | [6]; at 11.0 µM 36% | [6]; at 50.0 µM 23.1% | [7]; at 1.2 µM -29% | [7]; at 3.7 µM -20% | [7]; at 11.0 µM 2% | [8]; at 1.2 µM 11% | [8]; at 3.7 µM -13% | [8]; at 11.0 µM -4% | [8]; at 33.0 µM 61% | [9]; [16] 33% | [9]; [17] 69% | [9]; at 50.0 µM 51% | [10]; at 1.2 µM 10% | [10]; at 3.7 µM 29% | [10]; [16] 53% | [10]; at 11.0 µM 49% | [10]; [17] 69% | [10]; at 50.0 µM 62.9% | [11]; at 1.2 µM -33% | [11]; at 3.7 µM -31% | [11]; at 11.0 µM -1% | [12]; at 1.2 µM -23% | [12]; at 3.7 µM -6% | [12]; at 11.0 µM 39% | [13]; at 1.2 µM 16% | [13]; at 3.7 µM 35% | [13]; at 11.0 µM 44% | [14]; at 50.0 µM 47.8% | [15]; at 1.2 µM -3% | [15]; at 3.7 µM 6% | [15]; at 11.0 µM 41%
